Laboratory results from PMC7862700, “An all-to-all approach to the identification of sequence-specific readers for epigenetic DNA modifications on cytosine”.

Key:
Assay in all cases: DAPPL (digital affinity profiling via proximity ligation, sequencing); 10 mM Tris-HCl pH 7.5, 50 mM NaCl, 1 mM DTT, 4% glycerol, room temperature, 30 min; GST-TFs on glutathione beads, 16-mer random dsDNA library, 0.1% formaldehyde crosslink after washing; high values mean tight binding
[1] = target: T1, FLI1 (Homo sapiens, UniProt Q01543 1-452); conditions: protein: recombinant; tags: N-terminal GST; dsDNA, one strand shown
T1 sequence: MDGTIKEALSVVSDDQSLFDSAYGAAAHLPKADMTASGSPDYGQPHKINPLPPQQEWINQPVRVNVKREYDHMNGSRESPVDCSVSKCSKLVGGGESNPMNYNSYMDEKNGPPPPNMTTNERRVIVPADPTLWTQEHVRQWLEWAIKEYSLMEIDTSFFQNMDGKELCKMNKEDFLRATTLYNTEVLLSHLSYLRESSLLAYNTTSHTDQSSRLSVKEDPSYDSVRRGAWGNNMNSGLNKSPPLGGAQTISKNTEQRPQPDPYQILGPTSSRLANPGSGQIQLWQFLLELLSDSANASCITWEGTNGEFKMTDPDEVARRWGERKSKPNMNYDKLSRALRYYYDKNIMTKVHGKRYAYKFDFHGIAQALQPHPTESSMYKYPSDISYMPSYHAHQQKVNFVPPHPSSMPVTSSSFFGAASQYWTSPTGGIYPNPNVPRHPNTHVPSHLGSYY
Outline: (§1)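 A tag-only sample was pooled with DNA-barcoded human transcription factors that had been expressed in yeast as GST fusions and captured on glutathione beads. The pools were incubated for 30 min at room temperature with 200 nmole of a random double-stranded 16-mer DNA library in Tris/NaCl/DTT/glycerol buffer, then washed, crosslinked with 0.1% formaldehyde, proximity-ligated (BsaI/T4 ligase, 1 h, 37 °C), PCR-amplified and sequenced on an Illumina NextSeq500. Binding signal is each hexamer's read frequency for a factor divided by its frequency for the tag-only sample.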

[2] = target: T2, ELK1 (Homo sapiens, UniProt P19419 1-428); conditions: protein: recombinant; tags: N-terminal GST; dsDNA, one strand shown
T2 sequence: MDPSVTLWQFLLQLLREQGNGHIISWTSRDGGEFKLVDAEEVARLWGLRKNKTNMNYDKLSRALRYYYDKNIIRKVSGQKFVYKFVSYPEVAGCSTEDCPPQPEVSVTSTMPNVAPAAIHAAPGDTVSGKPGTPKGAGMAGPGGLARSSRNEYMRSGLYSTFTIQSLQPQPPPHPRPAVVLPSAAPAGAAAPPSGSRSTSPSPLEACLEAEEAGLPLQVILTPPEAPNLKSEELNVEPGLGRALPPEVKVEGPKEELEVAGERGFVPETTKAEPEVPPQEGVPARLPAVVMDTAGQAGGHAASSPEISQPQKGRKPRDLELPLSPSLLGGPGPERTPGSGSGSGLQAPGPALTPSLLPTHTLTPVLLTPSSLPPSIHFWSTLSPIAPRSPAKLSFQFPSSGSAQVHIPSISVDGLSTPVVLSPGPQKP
Outline: as §1

[3] = target: T3, GABPA (Homo sapiens, UniProt Q06546 1-454); conditions: protein: recombinant; tags: N-terminal GST; dsDNA, one strand shown
T3 sequence: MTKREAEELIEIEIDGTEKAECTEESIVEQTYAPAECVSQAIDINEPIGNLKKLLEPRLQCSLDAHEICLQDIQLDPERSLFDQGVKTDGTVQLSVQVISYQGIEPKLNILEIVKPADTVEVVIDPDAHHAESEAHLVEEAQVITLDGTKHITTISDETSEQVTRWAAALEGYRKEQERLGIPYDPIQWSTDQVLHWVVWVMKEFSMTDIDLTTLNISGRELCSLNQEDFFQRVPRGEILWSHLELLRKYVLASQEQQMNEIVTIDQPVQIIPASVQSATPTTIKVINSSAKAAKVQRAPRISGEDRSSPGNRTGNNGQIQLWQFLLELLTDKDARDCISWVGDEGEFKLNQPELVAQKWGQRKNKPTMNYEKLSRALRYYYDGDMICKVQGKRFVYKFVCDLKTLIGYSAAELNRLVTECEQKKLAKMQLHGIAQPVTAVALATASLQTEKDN
Outline: as §1

[4] = target: T4, ERG (Homo sapiens, UniProt P11308 1-479); conditions: protein: recombinant; tags: N-terminal GST; dsDNA, one strand shown
T4 sequence: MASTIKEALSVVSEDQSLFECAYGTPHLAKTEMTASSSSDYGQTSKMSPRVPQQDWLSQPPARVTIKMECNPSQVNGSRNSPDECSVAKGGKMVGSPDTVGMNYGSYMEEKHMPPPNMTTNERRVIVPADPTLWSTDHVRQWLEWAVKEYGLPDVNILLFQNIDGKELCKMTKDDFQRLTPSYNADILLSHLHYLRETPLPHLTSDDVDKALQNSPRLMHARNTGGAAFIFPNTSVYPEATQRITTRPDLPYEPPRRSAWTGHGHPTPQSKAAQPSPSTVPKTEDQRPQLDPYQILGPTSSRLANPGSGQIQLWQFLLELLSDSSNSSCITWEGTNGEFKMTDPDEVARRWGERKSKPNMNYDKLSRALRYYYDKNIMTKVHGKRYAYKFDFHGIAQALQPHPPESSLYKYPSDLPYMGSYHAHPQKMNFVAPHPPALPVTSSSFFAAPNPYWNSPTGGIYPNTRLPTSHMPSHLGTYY
Outline: as §1

[5] = target: ELF1 (Homo sapiens, UniProt P32519 1-619); conditions: protein: recombinant; tags: N-terminal GST; dsDNA, one strand shown
Outline: as §1

[6] = target: T5, EHF (Homo sapiens, UniProt Q9NZC4 1-300); conditions: protein: recombinant; tags: N-terminal GST; dsDNA, one strand shown
T5 sequence: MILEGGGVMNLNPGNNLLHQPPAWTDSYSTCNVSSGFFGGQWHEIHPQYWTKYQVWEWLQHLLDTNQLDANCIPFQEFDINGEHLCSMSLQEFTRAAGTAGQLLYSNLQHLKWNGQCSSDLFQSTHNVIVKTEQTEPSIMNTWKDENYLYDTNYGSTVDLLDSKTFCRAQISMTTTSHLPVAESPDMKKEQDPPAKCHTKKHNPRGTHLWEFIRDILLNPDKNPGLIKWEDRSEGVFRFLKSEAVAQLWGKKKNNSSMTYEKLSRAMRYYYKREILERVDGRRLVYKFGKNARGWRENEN
Outline: as §1

[7] = target: SPI1 (Homo sapiens, UniProt P17947 1-270); conditions: protein: recombinant; tags: N-terminal GST; dsDNA, one strand shown
Outline: as §1

[8] = target: SPIB (Homo sapiens, UniProt Q01892 1-262); conditions: protein: recombinant; tags: N-terminal GST; dsDNA, one strand shown
Outline: as §1

[9] = target: T6, FEV (Homo sapiens, UniProt Q99581 1-238); conditions: protein: recombinant; tags: N-terminal GST; dsDNA, one strand shown
T6 sequence: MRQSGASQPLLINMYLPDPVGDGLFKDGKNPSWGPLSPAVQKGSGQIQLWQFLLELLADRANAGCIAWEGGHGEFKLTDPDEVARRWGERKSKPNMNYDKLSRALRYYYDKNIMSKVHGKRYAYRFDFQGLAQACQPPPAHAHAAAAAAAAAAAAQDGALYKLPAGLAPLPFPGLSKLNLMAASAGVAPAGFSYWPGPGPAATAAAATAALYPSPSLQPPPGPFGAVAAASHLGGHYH
Outline: as §1

[10] = target: ETV5 (Homo sapiens, UniProt P41161 1-510); conditions: protein: recombinant; tags: N-terminal GST; dsDNA, one strand shown
Outline: as §1

[11] = target: HSF1 (Homo sapiens, UniProt Q00613 1-529); conditions: protein: recombinant; tags: N-terminal GST; chain copies: 3; dsDNA, one strand shown
Outline: as §1

[12] = target: ELF4 (Homo sapiens, UniProt Q99607 1-663); conditions: protein: recombinant; tags: N-terminal GST; dsDNA, one strand shown
Outline: as §1

[13] = target: T7, ELK4 (Homo sapiens, UniProt P28324-2 1-405); conditions: protein: recombinant; tags: N-terminal GST; dsDNA, one strand shown
T7 sequence: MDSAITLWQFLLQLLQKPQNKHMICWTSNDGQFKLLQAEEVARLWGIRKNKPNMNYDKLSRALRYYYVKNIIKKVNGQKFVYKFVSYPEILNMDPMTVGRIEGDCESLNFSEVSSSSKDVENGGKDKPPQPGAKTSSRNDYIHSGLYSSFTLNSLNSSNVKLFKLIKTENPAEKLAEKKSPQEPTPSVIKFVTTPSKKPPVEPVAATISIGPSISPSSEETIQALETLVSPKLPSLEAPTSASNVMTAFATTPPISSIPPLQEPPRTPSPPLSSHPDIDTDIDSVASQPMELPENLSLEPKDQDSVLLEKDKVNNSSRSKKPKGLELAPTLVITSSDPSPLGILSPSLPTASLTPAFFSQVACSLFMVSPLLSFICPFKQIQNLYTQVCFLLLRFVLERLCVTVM
Outline: as §1

[14] = target: T8, ELF3 (Homo sapiens, UniProt P78545 1-371); conditions: protein: recombinant; tags: N-terminal GST; dsDNA, one strand shown
T8 sequence: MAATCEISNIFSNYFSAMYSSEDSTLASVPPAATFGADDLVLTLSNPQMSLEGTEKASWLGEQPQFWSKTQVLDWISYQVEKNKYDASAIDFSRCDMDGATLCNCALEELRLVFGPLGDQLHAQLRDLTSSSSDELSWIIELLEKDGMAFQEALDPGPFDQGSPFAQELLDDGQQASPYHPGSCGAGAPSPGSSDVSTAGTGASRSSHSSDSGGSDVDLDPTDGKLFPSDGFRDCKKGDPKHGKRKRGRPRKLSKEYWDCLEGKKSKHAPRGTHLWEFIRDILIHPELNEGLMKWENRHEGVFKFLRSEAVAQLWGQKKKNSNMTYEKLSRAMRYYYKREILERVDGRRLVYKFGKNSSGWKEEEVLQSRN
Outline: as §1

[15] = target: CRX (Homo sapiens, UniProt O43186 1-299); conditions: protein: recombinant; tags: N-terminal GST; dsDNA, one strand shown
Outline: as §1

[16] = target: ETV1 (Homo sapiens, UniProt P50549 1-477); conditions: protein: recombinant; tags: N-terminal GST; dsDNA, one strand shown
Outline: as §1

Chain of ETV5 (P41161 whole entry): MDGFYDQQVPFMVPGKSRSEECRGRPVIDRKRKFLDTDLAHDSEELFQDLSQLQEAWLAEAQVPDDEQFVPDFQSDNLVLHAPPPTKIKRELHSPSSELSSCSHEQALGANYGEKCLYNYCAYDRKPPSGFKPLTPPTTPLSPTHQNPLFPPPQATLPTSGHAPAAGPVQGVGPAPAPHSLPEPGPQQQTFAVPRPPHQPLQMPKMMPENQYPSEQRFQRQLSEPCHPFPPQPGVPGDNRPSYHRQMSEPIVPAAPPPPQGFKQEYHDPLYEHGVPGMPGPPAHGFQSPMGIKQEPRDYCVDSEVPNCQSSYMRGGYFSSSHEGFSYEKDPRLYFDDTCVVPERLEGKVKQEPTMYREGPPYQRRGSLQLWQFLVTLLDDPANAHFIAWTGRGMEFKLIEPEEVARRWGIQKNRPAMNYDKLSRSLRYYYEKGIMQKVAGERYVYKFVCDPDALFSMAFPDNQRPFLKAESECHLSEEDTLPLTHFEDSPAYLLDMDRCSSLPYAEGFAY
Chain of CRX (O43186 whole entry): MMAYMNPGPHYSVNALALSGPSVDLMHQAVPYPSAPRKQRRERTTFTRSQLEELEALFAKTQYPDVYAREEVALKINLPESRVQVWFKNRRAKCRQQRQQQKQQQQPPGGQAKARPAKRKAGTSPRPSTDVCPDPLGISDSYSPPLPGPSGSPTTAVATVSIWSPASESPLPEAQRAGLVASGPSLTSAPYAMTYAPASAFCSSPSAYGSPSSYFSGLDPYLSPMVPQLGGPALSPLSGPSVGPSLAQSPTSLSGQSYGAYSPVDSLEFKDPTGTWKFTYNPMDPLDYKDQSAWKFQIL
Chain of SPIB (Q01892 whole entry): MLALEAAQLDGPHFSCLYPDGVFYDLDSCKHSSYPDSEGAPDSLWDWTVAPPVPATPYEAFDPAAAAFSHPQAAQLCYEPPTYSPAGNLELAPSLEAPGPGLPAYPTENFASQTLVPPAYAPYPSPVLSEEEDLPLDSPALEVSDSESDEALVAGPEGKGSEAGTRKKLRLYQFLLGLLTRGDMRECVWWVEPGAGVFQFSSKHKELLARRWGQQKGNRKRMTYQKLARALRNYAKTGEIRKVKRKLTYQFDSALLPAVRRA
Chain of ELF1 (P32519 whole entry): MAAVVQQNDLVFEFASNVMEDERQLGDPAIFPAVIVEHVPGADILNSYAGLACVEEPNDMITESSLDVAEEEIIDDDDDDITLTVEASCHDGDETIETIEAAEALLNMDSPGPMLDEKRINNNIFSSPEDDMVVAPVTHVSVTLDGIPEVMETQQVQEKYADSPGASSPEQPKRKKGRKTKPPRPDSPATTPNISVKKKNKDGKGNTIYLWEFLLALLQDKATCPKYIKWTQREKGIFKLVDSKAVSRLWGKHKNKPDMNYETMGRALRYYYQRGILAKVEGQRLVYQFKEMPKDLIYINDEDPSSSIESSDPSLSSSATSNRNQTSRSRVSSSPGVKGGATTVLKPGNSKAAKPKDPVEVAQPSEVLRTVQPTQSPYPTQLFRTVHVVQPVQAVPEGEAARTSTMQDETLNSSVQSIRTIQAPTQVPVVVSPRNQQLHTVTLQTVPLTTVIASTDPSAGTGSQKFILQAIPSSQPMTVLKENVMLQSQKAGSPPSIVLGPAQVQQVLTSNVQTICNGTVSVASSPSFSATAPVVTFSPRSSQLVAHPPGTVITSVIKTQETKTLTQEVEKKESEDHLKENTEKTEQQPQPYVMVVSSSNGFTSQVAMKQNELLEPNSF
Chain of ETV1 (P50549 whole entry): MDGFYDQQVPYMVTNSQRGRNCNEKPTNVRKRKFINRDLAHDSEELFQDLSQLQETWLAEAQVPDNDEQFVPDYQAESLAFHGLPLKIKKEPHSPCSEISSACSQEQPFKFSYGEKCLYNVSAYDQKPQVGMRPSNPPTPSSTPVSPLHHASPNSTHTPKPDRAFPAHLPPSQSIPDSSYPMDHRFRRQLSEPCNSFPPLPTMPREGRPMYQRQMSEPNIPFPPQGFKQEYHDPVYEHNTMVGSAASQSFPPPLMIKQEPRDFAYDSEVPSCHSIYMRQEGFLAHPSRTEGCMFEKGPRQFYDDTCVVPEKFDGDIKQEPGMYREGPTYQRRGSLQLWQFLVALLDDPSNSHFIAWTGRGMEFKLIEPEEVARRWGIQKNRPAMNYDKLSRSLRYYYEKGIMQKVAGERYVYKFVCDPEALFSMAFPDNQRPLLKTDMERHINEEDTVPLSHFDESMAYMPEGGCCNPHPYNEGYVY
Chain of ELF4 (Q99607 whole entry): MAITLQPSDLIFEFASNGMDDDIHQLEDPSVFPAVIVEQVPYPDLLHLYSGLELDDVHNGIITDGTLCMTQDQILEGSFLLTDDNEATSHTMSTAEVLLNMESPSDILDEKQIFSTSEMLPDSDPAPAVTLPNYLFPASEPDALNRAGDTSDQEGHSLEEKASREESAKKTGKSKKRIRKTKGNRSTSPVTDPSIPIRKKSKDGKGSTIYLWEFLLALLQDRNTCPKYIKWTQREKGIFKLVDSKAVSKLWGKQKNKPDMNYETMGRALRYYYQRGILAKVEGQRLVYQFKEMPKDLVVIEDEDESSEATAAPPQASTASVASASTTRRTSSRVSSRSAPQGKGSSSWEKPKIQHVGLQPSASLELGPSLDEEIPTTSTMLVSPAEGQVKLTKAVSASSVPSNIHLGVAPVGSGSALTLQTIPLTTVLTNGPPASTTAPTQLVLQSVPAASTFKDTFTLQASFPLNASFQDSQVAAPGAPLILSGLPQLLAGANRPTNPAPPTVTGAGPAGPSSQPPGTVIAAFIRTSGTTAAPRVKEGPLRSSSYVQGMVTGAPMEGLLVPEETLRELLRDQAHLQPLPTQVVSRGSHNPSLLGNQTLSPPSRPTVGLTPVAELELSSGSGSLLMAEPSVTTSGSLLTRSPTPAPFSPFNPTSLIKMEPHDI
Chain of HSF1 (Q00613 whole entry): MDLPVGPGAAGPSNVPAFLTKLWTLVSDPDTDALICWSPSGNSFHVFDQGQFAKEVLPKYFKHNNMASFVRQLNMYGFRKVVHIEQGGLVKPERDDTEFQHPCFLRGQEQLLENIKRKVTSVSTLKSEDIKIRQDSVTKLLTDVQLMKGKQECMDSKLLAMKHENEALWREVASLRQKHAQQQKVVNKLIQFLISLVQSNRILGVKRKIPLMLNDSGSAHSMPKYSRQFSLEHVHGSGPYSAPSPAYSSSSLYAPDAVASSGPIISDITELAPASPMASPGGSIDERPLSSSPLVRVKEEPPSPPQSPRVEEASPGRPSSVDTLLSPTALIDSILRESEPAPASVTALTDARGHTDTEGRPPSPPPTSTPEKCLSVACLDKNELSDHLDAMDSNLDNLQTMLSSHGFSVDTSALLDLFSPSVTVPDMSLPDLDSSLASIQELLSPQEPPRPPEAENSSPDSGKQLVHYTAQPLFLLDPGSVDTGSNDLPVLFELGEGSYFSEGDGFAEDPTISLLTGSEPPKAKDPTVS

GGTAAT
binding signal [1]: 1.15 fold enrichment (6-mer frequency, TF over GST control) | binding signal [2]: 1.1 fold enrichment (6-mer frequency, TF over GST control) | binding signal [3]: 1.22 fold enrichment (6-mer frequency, TF over GST control) | binding signal [4]: 1.08 fold enrichment (6-mer frequency, TF over GST control) | binding signal [5]: 1.17 fold enrichment (6-mer frequency, TF over GST control) | binding signal [6]: 1.2 fold enrichment (6-mer frequency, TF over GST control) | binding signal [7]: 1.04 fold enrichment (6-mer frequency, TF over GST control) | binding signal [8]: 1.11 fold enrichment (6-mer frequency, TF over GST control) | binding signal [9]: 1.09 fold enrichment (6-mer frequency, TF over GST control) | binding signal [10]: 1.13 fold enrichment (6-mer frequency, TF over GST control) | binding signal [11]: 1.27 fold enrichment (6-mer frequency, TF over GST control) | binding signal [12]: 1.08 fold enrichment (6-mer frequency, TF over GST control) | binding signal [13]: 1.21 fold enrichment (6-mer frequency, TF over GST control) | binding signal [14]: 1.17 fold enrichment (6-mer frequency, TF over GST control) | binding signal [15]: 1.76 fold enrichment (6-mer frequency, TF over GST control) | binding signal [16]: 1.19 fold enrichment (6-mer frequency, TF over GST control)
